# Data reported in PubChem BioAssay AID1839 (Johns Hopkins Ion Channel Center, 2009).
# In all, about 2,400 compounds went through this assay and about 220 (9.2%) were called active. This excerpt belongs to a sample that is enriched for actives. Values without a mark were called inactive.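 The calls were made as follows: active = signal change above the mean of dofetilide-free buffer controls plus 3 SD, so a positive margin; inactive = the rest.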
# Assay: nonspecific flux effects in parental CHO-K1, confirmation, counter-screen for hERG block protection project, cell-based, CHO-K1 parental line, FluxOR thallium flux (AID 1839);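 also: compounds applied alone with no dofetilide to cells lacking hERG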
# Conditions: CHO-K1 parental cells, FluxOR thallium flux fluorescence; at 10 µM
row,Structure (SMILES),"signal change vs control minus 3*SD hit threshold (margin above threshold, higher = more increase)"
1,CN1C(=O)/C(=C/c2ccc(Cl)s2)C(=O)NC1=S,-29.5%
2,Cc1ccc(/C=C2\C(=O)NC(=S)N(c3ccc(F)cc3)C2=O)s1,-30.1%
3,O=c1c2cc(Br)ccc2[nH]c(=S)n1-c1ccccc1,-20.2%
4,CCCCN1C(=O)/C(=C/c2ccc(N3CCCCCC3)cc2)C(=O)NC1=S,-36%
5,CC/C(=C\C=C\[C@@H]1C=C[C@@H]2CCC[C@H]2[C@@H]1C(=O)c1ccc[nH]1)[C@@H]1O[C@@H]([C@@H](C)C(=O)O)CC[C@@H]1C,83% (active)
